Experimental data from PubChem BioAssay AID701 (PCMD, 2007).
About 70 (0.2%) of roughly 33,000 compounds were called active. Cut-off read from the data, not from the text of the source: active = inhibition above about 30%; inactive = the rest. A selection follows.

Target: Coagulation factor XII (Homo sapiens) (UniProt P00748)
Test: human FXIIa protease inhibitors, primary screen, biochemical, single well (AID 701);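 note: 0% = enzyme with vehicle only and 100% = no enzyme blank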
Conditions: purified human FXIIa, AMC substrate fluorescence, 2 h; at 10 µM; stronger effect = higher value

Coagulation factor XII (Homo sapiens), sequence (P00748 20-372 limits assumed): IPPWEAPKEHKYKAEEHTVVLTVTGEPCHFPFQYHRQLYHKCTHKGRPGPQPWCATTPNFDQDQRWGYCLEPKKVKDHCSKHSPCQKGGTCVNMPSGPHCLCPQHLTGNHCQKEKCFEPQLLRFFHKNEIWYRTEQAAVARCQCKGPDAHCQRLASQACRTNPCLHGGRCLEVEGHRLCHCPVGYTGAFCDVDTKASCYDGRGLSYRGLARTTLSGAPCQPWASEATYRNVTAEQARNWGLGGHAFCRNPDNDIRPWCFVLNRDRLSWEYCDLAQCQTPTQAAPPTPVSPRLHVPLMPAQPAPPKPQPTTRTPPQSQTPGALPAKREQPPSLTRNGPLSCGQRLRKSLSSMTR
Coagulation factor XII (Homo sapiens), sequence (P00748 373-615 limits assumed): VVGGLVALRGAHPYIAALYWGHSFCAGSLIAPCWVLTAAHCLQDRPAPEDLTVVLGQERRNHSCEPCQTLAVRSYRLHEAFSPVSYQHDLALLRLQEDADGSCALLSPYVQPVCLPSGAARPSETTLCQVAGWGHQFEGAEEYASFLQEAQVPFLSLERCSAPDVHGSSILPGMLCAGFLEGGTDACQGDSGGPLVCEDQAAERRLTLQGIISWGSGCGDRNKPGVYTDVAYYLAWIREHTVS

inhibition, inactive:
Cc1ccc(/C=N/NC(=O)Cn2nc(C)c(Br)c2C)o1 5.02%
Cn1nnc(NC(=O)CSc2ncn[nH]2)n1 2.58%
Cc1ccc2cc(CCNC(=O)c3ccc4c(c3)OCO4)c(=O)[nH]c2c1 7.29%
CCOc1cc2[nH]c(=S)n(Cc3ccc(C(=O)NCCOC)cc3)c(=O)c2cc1OCC -2.63%
CCOC(=O)N1CCC(Nc2c(NCCCN3CCN(CC)CC3)c(=O)c2=O)CC1 -0.96%
COc1cc(OC)c(-n2c(C)cc(C=O)c2C)cc1Cl 3.21%
c1ccc(-n2nc3ccccc3n2)cc1 0.64%
CCOc1nc(NCCN2CCOCC2)nc(Nc2ccc(C)cc2)n1 2.85%
CCN(CC)CCn1c2ccc(Cl)cc2c2nc(C)sc21 5.85%
CCOC(=O)c1cnn(Cc2ccccc2Cl)c1N -0.31%
Cc1nc2c(-c3ccc(F)cc3)c(C)nn2c(C)c1CCC(=O)NCc1ccco1 2.8%
CCOC(=O)/C(C#N)=C\c1c(C)cc(C)c(COC(C)=O)c1C 14%
Cc1cc(NC(=O)CCC(=O)N(CC(=O)NCC2CCCO2)c2ccccc2C)no1 (configuration not stated) 4.76%
CCC(C)NC(=O)CSC1=Nc2ccccc2C2=NC(CCC(=O)NCc3ccco3)C(=O)N12 (configuration not stated) 5.92%
Cc1cc(S(=O)(=O)NC2CCCCC2)ccc1OCC(=O)NCc1cccnc1 -2.34%
O=P(c1ccc2c(c1)OCCO2)(N1CCOCC1)N1CCOCC1 -11.5%
COc1ccc(C2=NOC3(CC(=O)N(c4ccc(C)cc4)C3=O)C2)cc1 (configuration not stated) 12.1%
CCOc1ccc(NC(=O)Nc2cc(C)on2)cc1 6.76%
O=C(NC1CCCCC1)C1CC(=O)N(CCc2ccccc2)C1 (configuration not stated) 1.77%
O=C(NCc1ccccc1)[C@@H]1CSC2c3ccccc3C(=O)N21 (some centres not stated) 0.72%
Cc1ccc(-n2c(=O)cc(N3CCN(Cc4ccccc4)CC3)[nH]c2=O)cc1 -11.3%
COCCn1c(SCc2nnc(-c3ccc(OC)c(OC)c3)o2)nc2sc3c(c2c1=O)CCC3 7.92%
Cc1csc(OCC(=O)Nc2ccc(C)c(C)c2)n1 7.64%
Cc1cccc(N2CCN(S(=O)(=O)c3ccc4[nH]c(=O)c(=O)[nH]c4c3)CC2C)c1 (configuration not stated) 7.11%
CCCCCCOc1ccc(OC(=O)c2cccnc2)cc1 4.38%
CCc1ccccc1NC(=O)CN(C)S(=O)(=O)c1ccc2c(c1)c(=O)n(C)c(=O)n2C -0.9%
CCn1c(CC(=O)Nc2ccc(C)cc2)nnc1SCC(=O)Nc1nc(C)cs1 3%
CCCc1nnc(NC(=O)c2cccs2)s1 4.48%
Cn1c(=O)c2c(SCC(=O)N3CCOCC3)nc(C3CC3)nc2n(C)c1=O 5.78%
S=c1nccc(-c2cc(Cl)sc2Cl)[nH]1 3.01%
Cc1ccccc1CSCCNC(=O)c1ccc(Cl)c(S(=O)(=O)N2CCOCC2)c1 -1.19%
CC(C)(C)c1ccc(OC2=CS(=O)(=O)c3ccccc32)cc1 6.47%
CCOc1ccc(C(=O)NCCCN2CCCC2=O)cc1 6.23%
COC(=O)c1cc(NC(=O)C2C3C=CC(C3)C2C(=O)O)cc(C(=O)OC)c1 (configuration not stated) -2.18%
N#CC1=C(N)N(c2ccccc2)C2=C(C(=O)CCC2)C1c1ccccc1 (configuration not stated) 6.03%
O=C(O)CCN=C1CCc2ccccc2N1 6.9%
O=C(NCc1ccccc1Cl)c1csc2c1CCCCC2 5.87%
CC1(C)N=C(c2ccccn2)C(C)(C)N1O -0.08%
O=C(NCc1ccco1)C1(c2ccc(Cl)cc2)CCCC1 1.49%
CNC(=O)c1nnc(Cc2ccc(Cl)cc2)o1 2.02%
O=C(c1ccc2c(c1)OCO2)N1CCOCC1 0.77%
CCN1C(=O)/C(=C\N2CCOCC2)SC1=S 7.15%
CC1(C)COC(c2cccn2Cc2ccccc2Cl)=N1 6.11%
O=C(CN1CCSCC1)N/N=C/c1ccc(F)cc1F 13.2%
COc1ccc(Cl)cc1C(=O)NCc1cn(C)nc1C 7.49%
COc1ccc(CNc2ccc3c(c2)CCC3)cc1OC 4.51%
O=C1/C(=C\Nc2ccccc2)CCN1c1ncccn1 11.1%
N#Cc1cccc(NC(=O)CCC2CCCC2)c1 5.6%
O=C(NC1CCCC1)C(c1ccccn1)N(C(=O)c1csnn1)C1CCCC1 (configuration not stated) -12%
Cc1cc(C(F)F)n2nc(C(=O)Nc3ccc(S(=O)(=O)NC45CC6CC(CC(C6)C4)C5)cc3)nc2n1 3.77%
CCOc1ccc(C(O)Cn2c(=N)n(CCN3CCCCC3)c3ccccc32)cc1 (configuration not stated) -17.3%
Cc1cc(C(F)(F)F)n2ncc(-c3ccccc3)c2n1 4.27%
CCC1(CC)Cc2ccccc2-c2nc3ccccc3c(=O)n21 -9.34%
Cc1ccc(NS(=O)(=O)c2c(C)[nH]c(=O)[nH]c2=O)cc1C 5.29%
CC(C)NC(=O)CSc1nnc(COc2ccccc2Cl)o1 6.2%
CCOC(=O)N1CCC(N(CCOC)C(=O)Nc2ccc(C)c(C)c2)CC1 11%
N#C/C(=C\c1ccccc1)c1n[nH]c(Cn2cncn2)n1 3.67%
CCOC(=O)c1cnc(SCc2nc(N)nc(Nc3ccc(OC)cc3)n2)nc1N 2.04%
O=C(N/N=C/C=C/c1ccccc1)C1CC1(c1ccccc1)c1ccccc1 (configuration not stated) 7.46%
CCOc1ccc(NC(=O)N(CC(C)C)CC(C)C)cc1 3.85%
CCC(C)NC(=O)C1CCCN(C(=O)NC2CCCCC2)C1 (configuration not stated) 5.82%
O=C(CC12CC3CC(CC(C3)C1)C2)Nc1ccc2c(c1)COC2=O 3.57%
COc1ccc(C)cc1N(C)C(=O)c1coc(=O)c2ccccc12 1.74%
C=CCNC(=O)C1CC=CCC1C(=O)O (configuration not stated) 5.98%
CC1CC(C)CN(CC(=O)N2c3ccccc3CCc3ccccc32)C1 (configuration not stated) -2.18%
COC(CNC(=O)Cn1ncc2ccsc2c1=O)OC 8.94%
Cc1cccc(C)c1NC(=O)CSc1nnc(-c2ccccc2)n1Cc1ccc2c(c1)OCO2 7.65%
CC1(C)CC(CC(=O)O)C(=O)O1 (configuration not stated) -10.1%
COc1ccccc1-c1nc(C#N)c(N2CCC(C(N)=O)CC2)o1 -1.38%
COc1ccc(Br)cc1CN1CCN(C(=O)c2cccc(OC)c2OC)CC1 6.66%
O=C(CCN1c2ccccc2Sc2ccccc21)Nc1ccccc1 4.62%
COc1ccc(NC(=O)C(CC(C)C)NS(=O)(=O)c2ccc3c(c2)CCN3C(C)=O)cc1OC (configuration not stated) 5.4%
CCOC(=O)c1ccc2c(c1)nc(C)n2CC 2.03%
CCCNC(=O)c1ccc(Cl)c(Cl)c1 3.09%
CCCCc1nnc(NC(=O)CS(=O)(=O)Cc2ccccc2)s1 2.19%
N#C/C(=C(\O)CCl)c1nnc2n1CCCCC2 1.09%
Cc1ccc(-n2nc3c(c2NC(=O)CCC2CCCCC2)CS(=O)C3)cc1 (configuration not stated) 2.44%
